This is an account of results in the supplement of paper PMC8728848.

Many of the other results were omitted from the sample, so the strongest signals are more common in it than they were.

Common to all, as to assay: glycan array binding signal (z-score within array); higher = stronger binding
What all share (settings): glycan notation: IUPAC condensed, linker removed

Assay [1] has as its target Fuc(a1-2)Gal(b1-3)GalNAc. In outline: (§1)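 The binding signal is a Z-score computed within each array and averaged over linkers. Arrays of the same protein sequence at different concentrations or buffers were also averaged together. Data originate from 3228 arrays in the Consortium for Functional Glycomics database, kept only where the protein sequence was available.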
Assay [2] concerns the target Fuc(a1-2)Gal(b1-3)GalNAc(b1-4)[Neu5Ac(a2-3)]Gal(b1-4)Glc. An outline of the steps: as §1
Assay [3] deals with Fuc(a1-2)Gal(b1-4)[Fuc(a1-3)]GlcNAc. In outline: as §1
Assay [4] addresses Fuc(a1-2)Gal(b1-4)[Fuc(a1-3)]GlcNAc(b1-3)Gal(b1-4)[Fuc(a1-3)]GlcNAc. An outline of the steps: as §1
Assay [5] addresses Fuc(a1-2)Gal(b1-4)[Fuc(a1-3)]GlcNAc(b1-3)Gal(b1-4)[Fuc(a1-3)]GlcNAc(b1-3)Gal(b1-4)[Fuc(a1-3)]GlcNAc. An outline of the steps:
as §1

In assay [6] the target is Fuc(b1-3)GlcNAc. In outline: as §1
The target in assay [7] is Gal(a1-3)Gal. An outline of the steps:
as §1

The target of assay [8] is Gal(b1-4)Glc6S. In outline: as §1
For assay [9], the target named is Gal3S(b1-4)GlcNAc6S. In outline:
as §1

The target of assay [10] is Gal3S6S(b1-4)GlcNAc. An outline of the steps: as §1
In assay [11] the target is Gal3S6S(b1-4)GlcNAc6S. An outline of the steps:
as §1

In assay [12] the target is Gal6S(b1-4)Glc6S. An outline of the steps: as §1
Assay [13] has as its target GalNAc(a1-3)GalNAc. In outline:
as §1

Assay [14] addresses GalNAc(b1-4)GlcNAc. An outline of the steps:
as §1

In assay [15] the target is Neu5Ac(a2-3)Gal(b1-3)GlcNAc. An outline of the steps: as §1
Assay [16] concerns the target Neu5Ac(a2-3)GalNAc. In outline: as §1
Assay [17] deals with Neu5Gc(a2-3)Gal(b1-4)[Fuc(a1-3)]GlcNAc. In outline: as §1
Assay [18] has as its target Fuc(a1-2)GlcNAc. In outline: as §1
The target in assay [19] is Fuc(a1-3)[Gal3S(b1-4)]GlcNAc. An outline of the steps:
as §1

In assay [20] the target is Gal(b1-3)[Fuc(a1-4)]GlcNAc(b1-3)Gal(b1-4)[Fuc(a1-3)]GlcNAc. In outline:
as §1

Assay [21] concerns the target Gal(b1-4)GlcNAc(b1-3)Gal(b1-4)[Fuc(a1-3)]GlcNAc(b1-3)Gal(b1-4)[Fuc(a1-3)]GlcNAc. An outline of the steps: as §1
In assay [22] the target is Gal3S(b1-4)Glc. An outline of the steps:
as §1

Assay [23] addresses GlcNAc(b1-2)Gal(b1-3)GalNAc. In outline:
as §1

For assay [24], the target named is Kdn(a2-3)Gal(b1-4)GlcNAc. In outline:
as §1

The target in assay [25] is Man(a1-3)[Man(a1-6)]Man. An outline of the steps: as §1
Assay [26] concerns the target Neu5Ac(a2-3)Gal(b1-3)GalNAc6S. An outline of the steps:
as §1

Assay [27] addresses Neu5Ac(a2-3)Gal(b1-4)GlcNAc(b1-3)Gal(b1-4)GlcNAc. In outline: as §1
Assay [28] addresses Neu5Ac(a2-6)Gal(b1-4)GlcNAc(b1-2)Man(a1-3)[Neu5Ac(a2-6)Gal(b1-4)GlcNAc(b1-2)Man(a1-6)]Man(b1-4)GlcNAc(b1-4)GlcNAc. In outline:
as §1

Assay [29] addresses Neu5Ac(a2-6)Gal(b1-4)GlcNAc6S. In outline: as §1
In assay [30] the target is Neu5Ac9Ac(a2-6)Gal(b1-4)GlcNAc. In outline:
as §1

Assay [31] addresses Fuc(a1-2)Gal(b1-4)GlcNAc. An outline of the steps: as §1
In assay [32] the target is Fuc(a1-2)Gal(b1-4)GlcNAc(b1-3)Gal(b1-4)GlcNAc. In outline: as §1
Assay [33] addresses Fuc(a1-2)[Gal(a1-3)]Gal(b1-4)[Fuc(a1-3)]GlcNAc. An outline of the steps:
as §1

Assay [34] concerns the target Gal(b1-3)GalNAc(b1-4)Gal(b1-4)Glc. An outline of the steps:
as §1

Assay [35] addresses Gal(b1-3)[Fuc(a1-4)]GlcNAc(b1-3)Gal(b1-4)GlcNAc. In outline:
as §1

Assay [36] deals with Gal(b1-4)Glc. An outline of the steps: as §1
Assay [37] has as its target Gal(b1-4)GlcNAc(b1-3)Gal(b1-4)Glc. An outline of the steps: as §1
Assay [38] deals with Gal(b1-4)GlcNAc(b1-3)Gal(b1-4)GlcNAc(b1-3)Gal(b1-4)GlcNAc. In outline:
as §1

Assay [39] deals with Gal(b1-4)GlcNAc(b1-3)GalNAc. An outline of the steps:
as §1

Assay [40] deals with GlcNAc(b1-4)GlcNAc(b1-4)GlcNAc(b1-4)GlcNAc(b1-4)GlcNAc(b1-4)GlcNAc. In outline:
as §1

The target in assay [41] is Neu5Ac(a2-3)Gal(b1-3)[Fuc(a1-4)]GlcNAc(b1-3)Gal(b1-4)[Fuc(a1-3)]GlcNAc. In outline:
as §1

Assay [42] deals with Neu5Ac(a2-3)GalNAc(b1-4)GlcNAc. In outline:
as §1

Assay [43] has as its target Neu5Ac(a2-6)Gal(b1-4)GlcNAc(b1-3)Gal(b1-4)[Fuc(a1-3)]GlcNAc(b1-3)Gal(b1-4)[Fuc(a1-3)]GlcNAc. In outline:
as §1

For assay [44], the target named is Neu5Gc(a2-3)Gal(b1-3)[Fuc(a1-4)]GlcNAc. An outline of the steps: as §1
The target in assay [45] is Neu5Gc(a2-3)Gal(b1-4)Glc. In outline:
as §1

B1: MIG/CXCL9 (Homo sapiens) (protein)
chain: TPVVRKGRCSCISTNQGTIHLQSLKDLKQFAPSPSCEKIEIIIATLKNGVQTCLNPDSADVKELIKKTEKQVSQKKKQKNGKKHQKKKVLKVRKSQRSRQKKTT
For B1, the “glycan array binding signal (z-score)” value was -0.29 in [1]; -0.193 in assay [2]; -0.26 in [3]; -0.383 in assay [4]; -0.37 in assay [5]; -0.209 in assay [6]. Besides, the “glycan array binding signal (z-score)” value was -0.114 in assay [7]; 0.015 in assay [8]; 2.28 in assay [9]; 2.35 in assay [10]; 5.28 in assay [11]; 2.35 in assay [12]. The “glycan array binding signal (z-score)” value is 0.274 in assay [13]; -0.358 in assay [14]; -0.037 in [15]; -0.254 in assay [16]; -0.288 in [17].

B2: MMR (Homo sapiens), P22897 (protein)
chain: MRLPLLLVFASVIPGAVLLLDTRQFLIYNEDHKRCVDAVSPSAVQTAACNQDAESQKFRWVSESQIMSVAFKLCLGVPSKTDWVAITLYACDSKSEFQKWECKNDTLLGIKGEDLFFNYGNRQEKNIMLYKGSGLWSRWKIYGTTDNLCSRGYEAMYTLLGNANGATCAFPFKFENKWYADCTSAGRSDGWLWCGTTTDYDTDKLFGYCPLKFEGSESLWNKDPLTSVSYQINSKSALTWHQARKSCQQQNAELLSITEIHEQTYLTGLTSSLTSGLWIGLNSLSFNSGWQWSDRSPFRYLNWLPGSPSAEPGKSCVSLNPGKNAKWENLECVQKLGYICKKGNTTLNSFVIPSESDVPTHCPSQWWPYAGHCYKIHRDEKKIQRDALTTCRKEGGDLTSIHTIEELDFIISQLGYEPNDELWIGLNDIKIQMYFEWSDGTPVTFTKWLRGEPSHENNRQEDCVVMKGKDGYWADRGCEWPLGYICKMKSRSQGPEIVEVEKGCRKGWKKHHFYCYMIGHTLSTFAEANQTCNNENAYLTTIEDRYEQAFLTSFVGLRPEKYFWTGLSDIQTKGTFQWTIEEEVRFTHWNSDMPGRKPGCVAMRTGIAGGLWDVLKCDEKAKFVCKHWAEGVTHPPKPTTTPEPKCPEDWGASSRTSLCFKLYAKGKHEKKTWFESRDFCRALGGDLASINNKEEQQTIWRLITASGSYHKLFWLGLTYGSPSEGFTWSDGSPVSYENWAYGEPNNYQNVEYCGELKGDPTMSWNDINCEHLNNWICQIQKGQTPKPEPTPAPQDNPPVTEDGWVIYKDYQYYFSKEKETMDNARAFCKRNFGDLVSIQSESEKKFLWKYVNRNDAQSAYFIGLLISLDKKFAWMDGSKVDYVSWATGEPNFANEDENCVTMYSNSGFWNDINCGYPNAFICQRHNSSINATTVMPTMPSVPSGCKEGWNFYSNKCFKIFGFMEEERKNWQEARKACIGFGGNLVSIQNEKEQAFLTYHMKDSTFSAWTGLNDVNSEHTFLWTDGRGVHYTNWGKGYPGGRRSSLSYEDADCVVIIGGASNEAGKWMDDTCDSKRGYICQTRSDPSLTNPPATIQTDGFVKYGKSSYSLMRQKFQWHEAETYCKLHNSLIASILDPYSNAFAWLQMETSNERVWIALNSNLTDNQYTWTDKWRVRYTNWAADEPKLKSACVYLDLDGYWKTAHCNESFYFLCKRSDEIPATEPPQLPGRCPESDHTAWIPFHGHCYYIESSYTRNWGQASLECLRMGSSLVSIESAAESSFLSYRVEPLKSKTNFWIGLFRNVEGTWLWINNSPVSFVNWNTGDPSGERNDCVALHASSGFWSNIHCSSYKGYICKRPKIIDAKPTHELLTTKADTRKMDPSKPSSNVAGVVIIVILLILTGAGLAAYFFYKKRRVHLPQEGAFENTLYFNSQSSPGTSDMKDLVGNIEQNEHSVI
For the molecule B2, the “glycan array binding signal (z-score)” value was -0.435 in [1]; -0.234 in [4]; -0.407 in assay [18]; 2.96 in assay [19]; -0.37 in [20]; 0.283 in assay [21]. Besides, the “glycan array binding signal (z-score)” value in [22] was 3.67; in assay [9], 3.5; in [11] it was 3.58; in [23], -0.453; in assay [24], 0.013; in assay [25] it was 3.57. For the same molecule, the “glycan array binding signal (z-score)” value in assay [26] was -0.344; in assay [27] it was -0.439; in [28] it was -0.418; in assay [29], -0.155; in assay [30], -0.397.

B3: STA (Solanum tuberosum), Q9S8M0 (protein)
chain: NASPPSPSPLPYPQCGMKKGGGKCIKTGECCSIWGWCGTTNAYCSPGYCQKQCPGPYPEGRCGWQANGKSCPTGTGQCCSNGGWCGTTSDYCASKNCQSQCKLPSPPPPPPPPSPPPPSPPSPPPPSPPPPPPPSPPPPSPPPPSPSPPPPPASPPPPPPALPYPQCGIKKGGGKCIKTGECCSIWGWCGTTNAYCSPGYCQKQCPGPYPEGRCGWQANGKSCPTGTGHCCSNAGWCGTTSDYCAPVNCQAQCNTTTLTSPIKNRMRGIESFMLNVV
Consider B3, for which the “glycan array binding signal (z-score)” value in assay [1] is -0.582; in [31], 2.12; in [32], 2.12; in assay [33] it was -0.593; in [34], -0.595; in [35], -0.584. For the same molecule, the “glycan array binding signal (z-score)” value in assay [36] is -0.586; in assay [37] it was 1.35; in [38], 2.26; in [39], -0.564; in assay [40], 2.18; in [41], -0.589. Also, the “glycan array binding signal (z-score)” value is 2.22 in assay [42], -0.578 in [43], -0.58 in [44] and -0.591 in [45].
